Experimental findings from PubChem BioAssay (NCATS) are described below.

Results filed as inconclusive are left out. Entries that show only a call come without a potency. A number with no mark means an inactive call. Calls of active or inactive are those of the source. The call rests on the fitted dose curve; in most records, active means well fitted inhibition curve with a large enough effect; inconclusive means small, poorly fitted or top-dose-only effect; inactive means flat fitted curve, though single readings scatter.
Further: nearly all actives have a fitted effect of over 65% in size.

Sequence of Phospholipid hydroperoxide glutathione peroxidase GPX4 (Homo sapiens) (P36969 whole entry, looked up): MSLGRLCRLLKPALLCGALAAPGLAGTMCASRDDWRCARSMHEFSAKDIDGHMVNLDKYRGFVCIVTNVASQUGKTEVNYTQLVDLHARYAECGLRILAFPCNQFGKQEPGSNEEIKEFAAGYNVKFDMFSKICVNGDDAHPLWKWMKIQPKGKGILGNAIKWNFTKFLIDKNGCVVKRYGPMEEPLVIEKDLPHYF
Sequence of Glutathione peroxidase 1 (Homo sapiens) (P07203 whole entry, looked up): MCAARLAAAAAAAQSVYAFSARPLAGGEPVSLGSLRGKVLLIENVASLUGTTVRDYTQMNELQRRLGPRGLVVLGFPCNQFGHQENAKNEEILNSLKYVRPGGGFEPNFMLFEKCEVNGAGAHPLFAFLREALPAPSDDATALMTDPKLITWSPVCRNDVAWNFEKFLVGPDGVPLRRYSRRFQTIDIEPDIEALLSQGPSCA

For one assay, the target named is Glutathione peroxidase 1 (Homo sapiens) (UniProt P07203). The experiment in a line: Primary qHTS Assay for Inhibitors of Recombinant Selenoprotein Glutathione Peroxidase 1 (GPX1) (AID 1845191). Particulars: recombinant GPX1, GR-coupled NADPH fluorescence, 15 min; series mostly up to 48.8 µM. The method in brief:
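10 nM GPX1 + cpd, 30 min RT; start w/ 1 mM GSH, 0.5 mM cumene hydroperoxide, 0.5 mM NADPH, 100 nM GR, 0.01% BSA; buffer 50 mM Tris-HCl pH 7.5, 2 mM EDTA, 150 mM NaCl; Fl 340/450, 0 & 15 min.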
On the technique in general: In qHTS, concentration-response curves come from the screen itself.
`O=C(Nc1ccc(Oc2ccnc3[nH]ccc23)c(F)c1)c1cccn(-c2ccc(F)cc2)c1=O`: the Potency result is “inactive”.

Take `Cn1cc(C2=C(c3c4n(c5ccccc35)CCC(CN)C4)C(=O)NC2=O)c2ccccc21` (stereo not given): the outcome is “inactive [at 9.52 µM]”.

With `COc1ccc([C@@H]2CNC(=O)C2)cc1OC1CCCC1`, the Potency result was “inactive”.

As for `COc1cc(CCc2cc(NC(=O)c3ccc(N4C[C@@H](C)N[C@@H](C)C4)cc3)n[nH]2)cc(OC)c1`, the Potency entry was “inactive”.

Turning to `COc1cccc2c1C(=O)c1c(O)c3c(c(O)c1C2=O)C[C@@](O)(C(=O)CO)C[C@@H]3O[C@H]1C[C@H](N)[C@H](OC2CCCCO2)[C@H](C)O1` (stereo not given in full), the Potency entry was “inactive”.

Another assay addresses Phospholipid hydroperoxide glutathione peroxidase GPX4 (Homo sapiens) (UniProt P36969). The experiment in a line: Primary qHTS Assay for Inhibitors of Recombinant Selenoprotein Glutathione Peroxidase 4 (GPX4) (AID 1845192). The conditions noted are these: recombinant GPX4, GR-coupled NADPH fluorescence, 15 min; series mostly up to 50 µM. The method in brief:
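NADPH consumption, followed by fluorescence at 340/450 nm between 0 and 15 min, reports GPX4 activity via coupled glutathione reductase (100 nM). Enzyme 200 nM was pre-exposed to compound 30 min; 0.5 mM cumene hydroperoxide and 1 mM GSH served as substrates.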
For the compound `Nc1nc(=O)n([C@H]2C[C@H](O)[C@@H](CO)O2)cc1F`, the Potency entry was “inactive”.

For the compound `C[C@H]1[C@@H](OC(=O)CCC(=O)O)O[C@@H]2O[C@@]3(C)CC[C@@H]4[C@H](C)CC[C@@H]1[C@@]24OO3`, the Potency entry was “inactive”.

Regarding `COc1ccc(Nc2nccc(NCCO)n2)cc1`, the Potency result was “inactive”.

With `COc1ccc(C=Cc2cc(OC)c(OC)c(OC)c2)cc1NC(=O)[C@H](N)CO`, the Potency result was “inactive”.

Take `CCn1c(=O)c2c(nc(C=Cc3ccc(OC)c(OC)c3)n2C)n(CC)c1=O`: the Potency entry was “inactive”.

As to `Nc1cccc2c1C(=O)N(C1CCC(=O)NC1=O)C2=O` (stereo not given), the Potency entry is “inactive”.

With `N#Cc1c(NC(=O)c2cccc3ccccc23)sc2c1CCCC2`, the Potency entry is “inactive”.

Turning to `C[C@@H]1CC[C@@]2(OC1)OC1CC3C4CC=C5CC(O)CCC5(C)C4CCC3(C)C1[C@@H]2C` (stereo not given in full), the Potency entry was “inactive”.

In the case of `Cc1cnc(NC(=O)Nc2cc(Br)c(C)cc2OC[C@@H]2CNCCO2)cn1`, the Potency entry is “inactive”.

For the compound `O=C(CCCCCCC(=O)Nc1cccnc1)NO`, the Potency result was “inactive”.

Take `CCCCCCCN(CC)CCCC(O)c1ccc(NS(C)(=O)=O)cc1` (stereo not given): the Potency entry was “inactive”.

On to `Oc1ccc(-c2ccc(-c3cc(Nc4cccc(CNC5CC5)c4)n[nH]3)cc2)c(O)c1`, for which the Potency result was “inactive”.

With `CCCCCCCCCCCCCCCC(=O)OC[C@@H](NC(=O)C(Cl)Cl)[C@H](O)c1ccc([N+](=O)[O-])cc1`, the Potency result was “inactive”.

`Cc1ncc(-c2ccnc(Nc3ccc(S(C)(=O)=O)cc3)n2)n1C(C)C`: the Potency result is “inactive”.

With `CN(C)CCN1C(=O)c2cccc3cc(N)cc(c23)C1=O`, the Potency result is “inactive”.

Consider `Nc1ccn(C2CO[C@H](CO)O2)c(=O)n1` (stereo not given in full), for which the Potency result is “inactive”.

`Nc1nc2c(c(=O)[nH]1)N(C=O)[C@H](CNc1ccc(C(=O)N[C@@H](CCC(=O)O)C(=O)O)cc1)CN2`: the Potency entry is “inactive”.

Take `NC(=O)N1CCC(CC(=O)N2CCC([C@H]3c4ncc(Br)cc4CCc4cc(Cl)cc(Br)c43)CC2)CC1`: the Potency result is “inactive”.

On to `C[C@@H](NCc1cc2ccccc2[nH]1)c1cccc2ccccc12`, for which the Potency result was “inactive”.

As for `O=C(O)c1ccc(Nc2ncc3c(n2)-c2ccc(Cl)cc2C(c2c(F)cccc2F)=NC3)cc1`, the Potency result is “inactive”.

Regarding `C[C@H](CCC(=O)O)[C@H]1CCC2C3C[C@H](O)[C@@H]4C[C@H](O)CC[C@]4(C)C3CC[C@@]21C` (stereo not given in full), the Potency result is “inactive”.

In the case of `CN(C)c1ccc2cc(C(=O)N[C@@H](CCCN=C(N)CCl)C(=O)NCc3ccccc3)ccc2c1`, the Potency result is “inactive”.

With `COc1cccc2c1C(=O)c1c(O)c3c(c(O)c1C2=O)C[C@@](O)(C(=O)CO)C[C@@H]3O[C@H]1C[C@H](N)[C@@H](O)[C@H](C)O1`, the Potency entry is “inactive”.

As to `CCN(CC)CCCCNc1ncc2c(n1)N(C)C(=O)N(c1c(Cl)c(OC)cc(OC)c1Cl)C2`, the Potency entry is “inactive”.

Take `COC(=O)[C@H](CCCN=C(N)N)NS(=O)(=O)c1ccc(C)cc1`: the Potency entry is “inactive”.

With `COc1cc([C@@H]2c3cc4c(cc3[C@H](O)[C@H]3COC(=O)[C@@H]23)OCO4)cc(OC)c1OC`, the Potency result was “inactive”.

As to `CC1(C)O[C@@H]2C[C@H]3[C@@H]4CCC5=CC(=O)C=C[C@]5(C)[C@@H]4[C@@H](O)C[C@]3(C)[C@]2(C(=O)CO)O1`, the Potency entry is “inactive”.

In the case of `Cn1c(Nc2ccc(C(F)(F)F)cc2)nc2cc(Oc3ccnc(-c4ncc(C(F)(F)F)[nH]4)c3)ccc21`, the Potency entry is “inactive”.

As to `C=CC(=O)Nc1ccc2ncnc(Nc3ccc(OCc4cccc(F)c4)c(Cl)c3)c2c1`, the Potency entry was “inactive”.

On to `Cc1ccc(-n2[nH]c(C)c(N=Nc3cccc(-c4cccc(C(=O)O)c4)c3O)c2=O)cc1C`, for which the Potency result was “inactive”.

For `O=C(Nc1ccc(Oc2ccnc3[nH]ccc23)c(F)c1)c1cccn(-c2ccc(F)cc2)c1=O`, the Potency entry was “inactive”.

Consider `Cn1cc(C2=C(c3c4n(c5ccccc35)CCC(CN)C4)C(=O)NC2=O)c2ccccc21` (stereo not given), for which the activity change, negative = inhibition is -6.23% [at 9.73 µM].

In the case of `COc1ccc([C@@H]2CNC(=O)C2)cc1OC1CCCC1`, the Potency result is “inactive”.

For `COc1cc(CCc2cc(NC(=O)c3ccc(N4C[C@@H](C)N[C@@H](C)C4)cc3)n[nH]2)cc(OC)c1`, the Potency entry is “inactive”.

Regarding `COc1cccc2c1C(=O)c1c(O)c3c(c(O)c1C2=O)C[C@@](O)(C(=O)CO)C[C@@H]3O[C@H]1C[C@H](N)[C@H](OC2CCCCO2)[C@H](C)O1` (stereo not given in full), the Potency entry was “inactive”.
